{
  "source": "PubChem BioAssay (Tox21)",
  "note": "Where “and” joins values, the source holds several entries; their conditions need not be identical. Equal entries are not always repeated. Inconclusive results are not listed. A call without a number means that no potency is given here. Some structures have more than one record in an assay (separate samples or runs), and their calls can disagree. Calls of active or inactive are those of the source. The call rests on the fitted dose curve; in most records, active means well fitted activation curve with a large enough effect in the repeat runs; inconclusive means weak or mixed curves, or effect the other way; inactive means no such curve, though single readings can be large or run the other way. Potency means the concentration at half of the fitted maximal effect.",
  "data": [
    {"test": "qHTS assay to identify small molecule agonists of the estrogen related receptor signaling pathway with the pleiotropic PPARgamma coactivator (PGC) from Tox21 10K library (AID 1224842); further: nearly all actives have a fitted effect of over 15% in size", "settings": "PGC/ERR reporter cell line, luciferase ONE-Glo, 18 h; series mostly up to 92.4 µM", "text": "National Center for Advancing Translational Sciences [NCATS] NIH Chemical Genomics Center [NCGC] U.S. Environmental Protection Agency [EPA] National Institutes of Environmental Health Sciences [NIEHS] National Toxicology Program [NTP] Assay overview: Estrogen related receptors (ERRs), the first orphan nuclear receptors discovered, play an important role in the control of cellular energy metabolism. ERRs are required for high-energy production in response to the environmental challenges. The pleiotropic PPARgamma coactivator (PGC) is a major partner of ERR and a key regulator in energy homeostasis. Together they have been implicated in the etiology of metabolic disorders such as Type 2 diabetes and metabolic syndrome. ERR-alpha was also identified as an adverse marker for breast cancer progression; ERR-alpha-positive tumors have a poor prognosis. To screen and to identify environmental compounds that perturb the PGC/ERR signaling pathways could provide valuable information for potential therapeutic or preventive measures in the treatment of metabolic disease. For identifying PGC/ERR agonists, PGC/ERR cell line (provided by NTP) has been used to screen Tox21 10K library.\nAssay Protocol Summary: The PGC/ERR cells were dispensed at 2,000 cells/5 ul/well in 1536-well white plates using a Multidrop dispenser. After the assay plates were incubated at a 37 C/5% CO2 incubator for 6 hours, 23 nL of compounds dissolved in DMSO, positive and negative controls or DMSO only was transferred to the assay plate by a pin tool. The plates were incubated at 37 C for 18 hours. 4 ul/well of One-Glo reagent was added into the assay plates using a Flying Reagent Dispenser. After 30-minute incubation at room temperature, the luminescence intensity in the plates was measured using a ViewLux plate reader.", "values": [
      {"molecule": "CS(=O)(=O)Nc1ccc([N+](=O)[O-])cc1Oc1ccccc1", "Potency": "inactive"},
      {"molecule": "O=c1c(-c2ccc(O)cc2)coc2cc(O)ccc12", "Potency": "24.1 µM (active) and 27.3 µM (active)"},
      {"molecule": "CC(C)(N=C=O)c1cccc(C(C)(C)N=C=O)c1", "Potency": "inactive"},
      {"molecule": "O=[N+]([O-])C(CO)(CO)CO", "Potency": "inactive"},
      {"molecule": "C=C1C2CCC(C2)C1(C)C", "note": "(stereo not given)", "Potency": "inactive"},
      {"molecule": "C=C(C#N)C(=O)OCC", "Potency": "inactive"},
      {"molecule": "Cc1cc(=O)[nH]c(C(C)C)n1", "Potency": "inactive"},
      {"molecule": "CC(=O)CCc1ccccc1", "Potency": "inactive"},
      {"molecule": "NCCNCCNCCNCCN", "Potency": "inactive"},
      {"molecule": "CCCCCCCCCC(=O)O", "Potency": "inactive"},
      {"molecule": "CC#C[C@]1(O)CC[C@H]2[C@@H]3CCC4=CC(=O)CCC4=C3[C@@H](c3ccc(N(C)C)cc3)C[C@@]21C", "Potency": "inactive"},
      {"molecule": "CC1=C(/C=C/C(C)=C/C=C/C(C)=C/CO)C(C)(C)CCC1", "Potency": "inactive"},
      {"molecule": "Oc1c(Cl)cc(Cl)c(Cl)c1Cl", "Potency": "inactive"},
      {"molecule": "CC1Cc2ccccc2N1NC(=O)c1ccc(Cl)c(S(N)(=O)=O)c1", "note": "(stereo not given)", "Potency": "inactive"},
      {"molecule": "CCCCC(CC)COC(C)=O", "note": "(stereo not given)", "Potency": "inactive"},
      {"molecule": "ClC1=C(Cl)C(Cl)(Cl)C(Cl)=C1Cl", "Potency": "inactive"},
      {"molecule": "COCC(C)O", "note": "(stereo not given)", "Potency": "inactive"},
      {"molecule": "O=S(=O)(O)CCS", "Potency": "inactive"},
      {"molecule": "OC[C@@H](O)[C@H](O)[C@H](O)[C@@H](O)CO", "Potency": "inactive"},
      {"molecule": "CC1(C)O[C@@H]2C[C@H]3[C@@H]4C[C@H](F)C5=CC(=O)CC[C@]5(C)[C@H]4[C@@H](O)C[C@]3(C)[C@]2(C(=O)CO)O1", "Potency": "inactive"},
      {"molecule": "O=C1O[C@H](CO)[C@@H](O)[C@H](O)[C@H]1O", "Potency": "inactive"},
      {"molecule": "CCCCCCCCCCCCOCC1CO1", "note": "(stereo not given)", "Potency": "inactive"},
      {"molecule": "c1ccc2ccccc2c1", "Potency": "inactive"},
      {"molecule": "CCOC(=O)/C=C\\C(=O)OCC", "Potency": "inactive"},
      {"molecule": "CCCCC(CC)COC(=O)/C=C\\C(=O)OCC(CC)CCCC", "note": "(stereo not given)", "Potency": "inactive"},
      {"molecule": "CCc1ccc(O)cc1", "Potency": "inactive"},
      {"molecule": "CCCCNC(N)=O", "Potency": "inactive"},
      {"molecule": "OC1CCCC1", "Potency": "inactive"},
      {"molecule": "CCCCC(CC)C(=O)OCCOCCOCCOC(=O)C(CC)CCCC", "note": "(stereo not given)", "Potency": "inactive"},
      {"molecule": "Clc1cc(Cl)c(Cl)cc1Cl", "Potency": "inactive"},
      {"molecule": "Cc1cc(O)c2c(c1)C(=O)c1cc(O)cc(O)c1C2=O", "Potency": "inactive"},
      {"molecule": "O=[N+]([O-])c1cccc(Cl)c1", "Potency": "inactive"},
      {"molecule": "O=C1CCCCC1", "Potency": "inactive"},
      {"molecule": "COC(=O)c1ccccc1O", "Potency": "21.7 µM (active) and inactive"},
      {"molecule": "C[C@@H](O)[C@H]1C(=O)N2C(C(=O)O)=C(S[C@@H]3CN[C@H](C(=O)N(C)C)C3)[C@H](C)[C@H]12", "Potency": "inactive"},
      {"molecule": "OC[C@@H](O)[C@@H](O)[C@H](O)[C@@H](O)CO", "Potency": "inactive"},
      {"molecule": "Nc1cc(-c2ccncc2)c[nH]c1=O", "Potency": "inactive"},
      {"molecule": "CCCCOCCO", "Potency": "inactive"},
      {"molecule": "CC(C)(CO)COC(=O)C(C)(C)CO", "Potency": "inactive"},
      {"molecule": "CCCCC(CC)COC(=O)CCCCCCCC(=O)OCC(CC)CCCC", "note": "(stereo not given)", "Potency": "inactive"}
    ]}
  ]
}
